DAX1 inh-1: NR0B1 (DAX1) inhibition; P51843; HEK293 Gal4-DAX1 luciferase reporter, luminescence; inhibition, % at 6.75 µM; 340,000 compounds, 0.99% hits; AID 504766;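 active = inhibition above the mean over all tested compounds plus 3 SD, cut at about 4.2% in these data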;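 also: 0% = DAX1-transfected cells with DMSO and 100% = empty-vector control cells with DMSO; inhibition shows as a rise in luminescence from relieved DAX1 repression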
hgDAF12 agonist: agonists of H. glycines DAF-12 nuclear receptor. HEK293 GAL4-hgDAF12 UAS-luciferase reporter, agonist luminescence; normalized to butyrate control. activation, % at 6.8 µM. 370,000 compounds, 1.8% hits. AID 687014;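 active = activation above a cutoff set at the mean of all screened compounds plus 3 SD, cut at about 10% in these data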;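 also: 0% = DMSO wells and 100% = sodium butyrate wells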
AHR act: human AHR activation; P35869; AHR-responsive luciferase reporter cells, luminescence; activation, % at 5 µM; 320,000 compounds, 2.5% hits; in the data active = activation above about 47%;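 also: 0% = vehicle wells and 100% = reference agonist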
DAX1 inh-2: blocks DAX1 repression of SF-1 activated StAR promoter; HEK293T StAR-luciferase reporter, SF-1/DAX-1 repression relief; inhibition, % at 6.8 µM; 370,000 compounds, 1.1% hits; AID 652010;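 active = inhibition above the mean over all tested compounds plus 3 SD, cut at about 3.6% in these data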;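 also: 0% = DAX-1 cells with DMSO and 100% = cells lacking DAX-1 with DMSO; higher inhibition means more luminescence from relief of DAX-1 repression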
hcDAF12 agonist: activators of H. contortus DAF-12 nuclear receptor. HEK293 hcDAF-12 lit1-tk-luc reporter, luminescence; 0% DMSO, 100% Δ7-dafachronic acid. activation, % at 6.8 µM. 370,000 compounds, 1.4% hits. AID 652067;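 active = activation above the mean of all tested compounds plus 3 SD, cut at about 5.5% in these data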;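 also: 100% = response to 3 µM Δ7-dafachronic acid high control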
ssDAF-12 act: S. stercoralis DAF-12 activation, primary screen | activation, % at 6.8 µM | 370,000 compounds, 1% hits | AID 652126 | HEK293 ssDAF-12/GRIP1 lit1-tk-luc reporter, luminescence; % of 3 µM dafachronic acid response;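 active = activation above the mean over all tested compounds plus 3 SD, cut at about 0.9% in these data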;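 also: 0% = DMSO-only wells and 100% = 3 µM delta7-dafachronic acid wells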
AHR act cf: human AHR activation, confirmation; activation, % at 9 µM; human cells, AHR-responsive luciferase reporter, luminescence; shares compounds with AHR act; 2,300 compounds, 87% hits; AID 2845; in the data active = activation above about 49%;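 also: HepG2 hepatoma cells carrying a DRE-driven firefly luciferase reporter; 0% = vehicle wells and 100% = reference agonist wells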
PXR counter: activates human PXR in AHR activator counter-screen; cell-based PXR reporter, luciferase luminescence; activation, % at 11.6 µM; 2,300 compounds, 88% hits; shares compounds with AHR act; in the data active = activation above about 11%;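 also: human hepatoma DPX-2 cells expressing full-length human PXR; 0% = DMSO and 100% = reference agonist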
Target sequence (O75469 whole entry, looked up): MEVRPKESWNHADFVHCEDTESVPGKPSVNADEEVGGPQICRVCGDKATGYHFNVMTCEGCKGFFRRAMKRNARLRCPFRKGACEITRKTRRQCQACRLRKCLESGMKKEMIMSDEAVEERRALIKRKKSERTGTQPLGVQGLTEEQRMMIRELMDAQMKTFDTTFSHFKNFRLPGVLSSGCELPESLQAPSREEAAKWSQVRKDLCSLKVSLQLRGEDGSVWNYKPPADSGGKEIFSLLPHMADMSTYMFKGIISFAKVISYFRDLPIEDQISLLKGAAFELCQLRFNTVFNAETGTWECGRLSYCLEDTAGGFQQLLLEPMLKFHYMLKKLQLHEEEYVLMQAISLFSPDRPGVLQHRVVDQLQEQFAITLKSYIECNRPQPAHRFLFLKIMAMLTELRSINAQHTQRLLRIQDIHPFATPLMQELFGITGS
Numbers without * were called inactive; / = no result given. A selection: hits, their analogues and other compounds. The true share with any hit is near 5.7%.

SMILES	DAX1 inh-1	hgDAF12 agonist	AHR act	DAX1 inh-2	hcDAF12 agonist	ssDAF-12 act	AHR act cf	PXR counter
Cc1ccc(-n2c(=O)[nH]cc(C(=O)Nc3ccc4c(c3)OCO4)c2=O)cc1C	0.1	-1.4	88.5*	-0.2	0.9	-1.7	67.5*	/
Clc1ccc(-c2nc3ncccn3c2Cl)cc1	0.1	/	86.8*	/	/	/	148.2*	55.4*
Sc1oc(-c2ccccc2)cc1C=Nc1ccccc1	0.5	1.1	79.5*	-0.2	1.9	0.4	38.6	20.2*
CCN(CC(=O)NCc1ccncc1)S(=O)(=O)c1ccccc1	1.6	-2.0	4.5	1.1	-2.0	-1.1	/	/
O=C(N[C@@H](c1ccccc1)[C@@H]1C[C@H]1C(=O)O)OCc1ccccc1	0.6	0.1	3.6	0.6	-1.4	-1.5	/	/
CC(C(=O)N1CCN(Cc2ccc3c(c2)OCO3)CC1)c1ccc([N+](=O)[O-])cc1 (stereo not drawn)	-1.6	-1.7	21.6	-0.6	0.7	-1.3	/	/
N/C(=N\c1nc2ccccc2o1)NC(=O)c1ccc(F)cc1	2.9	2.8	82.8*	0.2	2.2	-0.3	144.8*	29.6*
CC(=O)c1c(C)nc(-c2ccc(Cl)cc2)nc1NC(=O)C(C)C	0.7	1.8	115.7*	-0.1	2.3	-1.2	136.9*	45.5*
Nc1nc2ccccc2n1/N=C/c1ccc([N+](=O)[O-])s1	-4.0	-7.9	127.6*	-3.0	0.9	-1.4	79.0*	11.4*
Cc1cc(C)n(-c2nc3c(c(=O)[nH]c(=O)n3C)n2CC(O)c2ccccc2)n1 (stereo not drawn)	1.8	0.0	80.3*	-0.2	-0.7	-0.9	77.6*	45.2*
Cn1nccc1C(=O)Oc1ccc(/C=N/NC(=O)c2ccccc2O)cc1	2.6	3.9	92.6*	0.2	1.6	0.0	21.2	5.0
O=C(Nc1cccc(Cl)c1)c1ccc(=O)[nH]n1	0.4	1.9	148.2*	-0.3	-0.1	0.2	103.8*	/
COc1ccc(NC(=O)CSc2nnc(NC(=O)C3CCC3)s2)cc1	0.2	-0.2	1.4	-0.1	-1.8	-1.2	/	/
Cc1cc(C)nc(N/N=C/C2=C(N3CCOCC3)C(=C\c3ccc(Cl)cc3)/CC2)n1	0.1	0.0	90.1*	-0.7	2.5	-0.9	125.6*	12.4*
COc1ccc(CN(CC(=O)NCc2ccccc2)C(=O)CCC(=O)Nc2ccccn2)cc1	0.3	1.3	2.4	-0.4	-0.8	-0.6	/	/
CSc1nc(-c2ccccc2)nn1S(=O)(=O)c1ccccc1	0.7	3.2	-1.4	0.4	0.1	-0.6	/	/
CC1=C(C(=O)OC(C)(C)C)C(c2ccco2)C(C#N)=C(N)O1 (stereo not drawn)	1.1	-1.4	1.6	0.0	-0.8	-1.9	/	/
COc1ccc(CNC(=O)COC(=O)c2cc(C)oc2C)cc1	1.4	2.5	/	-0.3	-0.6	-1.1	/	/
CC(=O)NCCc1nc2cc(NC(=O)c3ccc(Cl)cc3)ccc2n1C	1.9	11.0*	2.3	2.1	1.9	-0.6	/	/
Cc1cc(C)n2nc(-c3sccc3-n3cccc3)cc2n1	0.4	0.8	93.2*	-0.6	-1.7	-0.9	55.0*	60.9*
Cc1nnc(Nc2ccc3c(c2)OCO3)c2ccccc12	-0.6	6.5	84.5*	0.5	5.2	0.5	105.2*	160.5*
CON/C=C(\C=Nc1ccc(F)cc1)c1ncc(C(F)(F)F)cc1Cl	-0.4	1.2	89.2*	0.4	5.2	0.2	94.1*	22.9*
Cc1c(C)c(C)c2[nH]c(-c3ccc4c(c3)OCO4)nc2c1C	-1.1	/	101.5*	/	/	/	102.1*	50.4*
COC(=O)c1ccc(COc2ccc(C)cc2[N+](=O)[O-])o1	/	4.2	-0.3	1.6	2.0	-1.4	/	/
C=CCOC(=O)c1[nH]c2c(c1C)C(=O)CC(c1ccco1)C2 (stereo not drawn)	/	/	103.1*	/	/	/	22.6	195.2*
Cn1c([N+](=O)[O-])cnc1N1CCN(c2nncs2)C1=O	0.0	-1.4	2.9	-0.1	-1.7	-0.9	/	/
